{"source": "ChEMBL document CHEMBL4513216", "about": "“Probing the Open Global Health Chemical Diversity Library for Multistage-Active Starting Points for Next-Generation Antimalarials” (ACS Infect Dis, 2020)", "note": "Hit rate of the full screen: of about 69,000 compounds, about 8,600 (12%) showed an effect of 50% or more. Shown is part of a subset that was picked to be rich in strong results."}
{"system": "Plasmodium berghei", "test": "Screen against P. berghei liver stage (PbLuc), transformed with Luciferase, at 10uM", "format": "functional, HepG2", "conditions": "tested at 10 uM", "units": {"INHIBITION": "%"}}
{"smiles": "Cn1cc(CN2CCCC23CCN(C(=O)c2ccsc2)CC3)cn1", "INHIBITION": -16.1}
{"smiles": "CCCn1c(C)c(CC(=O)NCCOC)c2c1CC(C)(C)CC2=O", "INHIBITION": -3.72}
{"smiles": "Cc1cn(-c2ccccc2)nc1NS(=O)(=O)c1cc(C(=O)O)ccc1Cl", "INHIBITION": 25.4}
{"smiles": "Cc1nnc(N2C[C@@H](Oc3ccccn3)[C@H]3OCCC[C@H]32)s1", "INHIBITION": -23.8}
{"smiles": "CC(=O)N1CCC(c2ccnc(Nc3cncnc3)n2)CC1", "INHIBITION": -2.11}
{"smiles": "CCOCCN1CCC(c2cnccn2)CC1", "INHIBITION": 32.7}
{"smiles": "Cc1cccn2c(CC(=O)N3CCC(CCn4cccn4)CC3)cnc12", "INHIBITION": 71.3}
{"smiles": "Cc1noc(C(C)N2CCN(CCC(=O)N3CCCCC3)CC2)n1", "note": "(configuration not stated)", "INHIBITION": 17.4}
{"smiles": "Fc1cccc(Nc2nc(N3CCCC3)nc3c2CNCC3)c1", "INHIBITION": 76.8}
{"smiles": "CCN1C(=O)CCC12CCCN(Cc1ccc(F)cc1)CC2", "note": "(configuration not stated)", "INHIBITION": -24.5}
{"smiles": "NC(=O)CS(=O)(=O)Cc1cc(Cl)c2c(c1)OCCCO2", "INHIBITION": -125}
{"smiles": "Cn1cccc1C(O)CNC(=O)c1ccc(C(F)(F)F)cc1", "note": "(configuration not stated)", "INHIBITION": -118}
{"smiles": "Cc1cnn(CCCNC(=O)NC(C)C(=O)Nc2ccccc2)c1", "note": "(configuration not stated)", "INHIBITION": 68.8}
{"smiles": "COc1ccc(C)cc1C(C)NS(=O)(=O)c1ccc2c(c1)CCC(=O)N2", "note": "(configuration not stated)", "INHIBITION": 54.5}
{"smiles": "CN(Cc1cccs1)C1CCC[C@@H]2CN(C(N)=O)C[C@H]12", "note": "(some centres not stated)", "INHIBITION": 39.3}
{"smiles": "COc1ccccc1C(=O)NC[C@H]1COCc2nc3c(C)cccc3n21", "INHIBITION": 50.2}
{"smiles": "Cc1cc(N2CCC(Cc3cnccn3)C2)ncn1", "note": "(configuration not stated)", "INHIBITION": 2.55}
{"smiles": "COCC1CN(Cc2ccsc2)Cc2nn(C)cc21", "note": "(configuration not stated)", "INHIBITION": 22.2}
{"smiles": "CCNc1ccnc(NC2CCN(S(C)(=O)=O)CC2)n1", "INHIBITION": 72.3}
{"smiles": "c1cc(CNCc2ccc(Cn3cncn3)cc2)c2c(c1)OCCO2", "INHIBITION": 16}
{"smiles": "Cc1nn(C)c(Cl)c1C1CCCN1Cc1cn2ccsc2n1", "note": "(configuration not stated)", "INHIBITION": 24.8}
{"smiles": "CC(C)C1CN(C(=O)c2cn3ccccc3n2)CCCN1CC1CC1", "note": "(configuration not stated)", "INHIBITION": 47.6}
{"smiles": "c1ccc(CCN2CCN(c3ncnc4[nH]ccc34)CC2)cc1", "INHIBITION": 33}
{"smiles": "Cc1ccc(N2CCN(C(=O)CCc3n[nH]c(C)n3)CC2=O)cc1", "INHIBITION": 2.7}
{"smiles": "Cc1cc(NS(=O)(=O)c2ccc(C(=O)O)cc2F)ccc1F", "INHIBITION": -2.33}
{"smiles": "CC(C)N(Cc1ccc(C#N)cc1)C(=O)Nc1ccccn1", "INHIBITION": 54.3}
{"smiles": "Cc1occc1C(=O)Nc1cnn(CCN2CCOCC2)c1", "INHIBITION": -16.565}
{"smiles": "CC(=O)c1cccc(NC(=O)N(CCO)C2CCc3ccccc32)c1", "note": "(configuration not stated)", "INHIBITION": 24.8}
{"smiles": "CCOCC(=O)N1CCC2(CC1)CC(c1ccccc1)CO2", "note": "(configuration not stated)", "INHIBITION": 38.5}
{"smiles": "Cc1cnn(CC2CCCN2C(=O)c2ccc(OCC3CC3)nc2)c1", "note": "(configuration not stated)", "INHIBITION": -15}
{"smiles": "OCC1(NCc2cnc(-c3ccccn3)s2)CCOCC1", "INHIBITION": -16.4}
{"smiles": "Cc1ccc(-c2nc(C(=O)N3CCCC(C(N)=O)C3)cs2)c(C)c1", "note": "(configuration not stated)", "INHIBITION": -79.45}
{"smiles": "CC(C)(C)NC(=O)COc1ccc(CNCCOc2ccccn2)cc1", "INHIBITION": 18.6}
{"smiles": "Cc1cn[nH]c1C1COCCN1Cc1c[nH]cn1", "note": "(configuration not stated)", "INHIBITION": 35.6}
{"smiles": "CN(C)Cc1cn2c(n1)CN(CC1CCCC1)CC2", "INHIBITION": 29}
{"smiles": "Cc1nccn1C1CCCN(C(=O)c2ccc3c(c2)COC3)C1", "note": "(configuration not stated)", "INHIBITION": 57.8}
{"smiles": "O=C(NCc1ccco1)Nc1cccc(S(=O)(=O)C(F)F)c1", "INHIBITION": 42.4}
{"smiles": "CC(NC(=O)c1cccc[n+]1[O-])C1CC1", "note": "(configuration not stated)", "INHIBITION": 9}
{"smiles": "COCC(NC(=O)c1ccc[nH]1)c1cccc(C(F)(F)F)c1", "note": "(configuration not stated)", "INHIBITION": 51.3}
{"smiles": "Cn1cc(N2C[C@@H]3CN(CC4CCOCC4)C[C@@H]3C2=O)cn1", "INHIBITION": 68.4}
{"smiles": "O=C(CN1CCN(C(=O)c2ccccc2)CC1)Nc1ccc(Br)cn1", "INHIBITION": 47.3}
{"smiles": "COc1ccc(C(=O)N2CCOCC2c2[nH]ncc2C)cc1F", "note": "(configuration not stated)", "INHIBITION": 3.75}
{"smiles": "O=c1[nH]c(COc2cccc(F)c2)nc2c1CCNC2", "INHIBITION": 15.8}
{"smiles": "CCCn1nccc1NC(=O)CN1CCC[C@H]1CO", "INHIBITION": -72.2}
{"smiles": "CC(NC(=O)Cn1ccc(=O)n(C)c1=O)c1ccccc1F", "note": "(configuration not stated)", "INHIBITION": -27.8}
{"smiles": "CC(=O)N1CCc2c(nc(N(C)C)nc2NCCCn2ccnc2)C1", "INHIBITION": 18.4}
{"smiles": "Cc1cccc(CN2C[C@@H]3CN(Cc4ccoc4)CCO[C@@H]3C2)n1", "INHIBITION": 23.3}
{"smiles": "Cc1nc(-c2ccc(Cl)s2)sc1C(=O)NCCCC(N)=O", "INHIBITION": -102.2}
{"smiles": "COC[C@H]1CC[C@H]2[C@H](CCN2S(=O)(=O)Cc2ccccc2)O1", "INHIBITION": -34.6}
{"smiles": "Cc1ccc(C(=O)N(C)Cc2ccc3c(c2)OCCO3)c(=O)[nH]1", "INHIBITION": -11.6}
{"smiles": "CCS(=O)(=O)N1CCc2c(cccc2NC(=O)NCCOC)C1", "INHIBITION": 3.95}
{"smiles": "O=C1NC(c2cccnc2)=NC12CCN(CCCc1ccccc1)CC2", "INHIBITION": 58.7}
